# Experimental data reported in PubChem BioAssay AID686979 (National Center for Advancing Translational Sciences (NCATS), 2013).
# About 50,000 (12%) of roughly 420,000 compounds were called active. Not shown: some 26% with an inconclusive outcome. Calls come from the whole dose curve; as a rule, active = well fitted inhibition curve with a large enough effect; inconclusive = small, poorly fitted or top-dose-only effect; inactive = flat fitted curve, though single readings scatter. Only a selection was taken, and actives are over-represented in it overall.
# Assay: qHTS for Inhibitors of human tyrosyl-DNA phosphodiesterase 1 (TDP1): qHTS in cells in presence of CPT; note: nearly all actives have a fitted effect of over 55% in size
# Conditions: chicken DT40 Tdp1-/-;hTDP1 cells + 20 nM CPT, ATP luminescence, 48 h; series mostly up to 46.2 µM; activity change, negative = growth inhibition: at the top concentration
# Method in brief: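 Chicken DT40 Tdp1-/- cells stably complemented with human TDP1 were seeded at 400 cells/well in medium containing 20 nM camptothecin, exposed to pin-transferred compounds, and grown at 37 °C for at least 48 hr. Viability was read as ATP luminescence.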
# % is set by controls: 0 for no effect and ±100 for the full control effect; potency is the fitted concentration of half-maximal effect.
Compound,"activity change, negative = growth inhibition",Potency
COc1ccc(NC(=O)CC2COc3ccccc3O2)c(OC)c1 (stereo not drawn),-21% (inactive),–
COc1cccc(NC(=O)N(C)C[C@@H]2Oc3ncc(Br)cc3C(=O)N([C@@H](C)CO)C[C@H]2C)c1,-4.55% (inactive),–
O=C(Nc1cccc(C(F)(F)F)c1)c1cnccn1,0.881% (inactive),–
CCN(CC)Cc1cc(C(C)=O)ccc1O,-1.53% (inactive),–
CC1=C(C(N)=O)C(c2ccc(F)cc2)n2nc(CCCO)nc2N1 (stereo not drawn),4.64% (inactive),–
CC(C)(O)C(=O)NN(C(=O)c1ccccc1)c1cccc(Br)c1,-2.93% (inactive),–
Cc1ccc(NC(=O)Nc2cccnc2)cc1,4.49% (inactive),–
Cc1ccccc1N/N=C/c1ccc(N2CCOCC2)cc1,-18.7% (inactive),–
Cc1ccc(N2C(=O)CN=C2Nc2nc(C)cc(C)n2)cc1,-2.45% (inactive),–
Cc1ccc(C2SCC(=O)N2c2ccccc2)cc1 (stereo not drawn),10.6% (inactive),–
Cc1cccc(C)c1NC(=O)CCS(=O)(=O)c1cccc2nsnc12,-2.61% (inactive),–
CCC(=O)N1c2ccc(S(=O)(=O)CCC(=O)N3CCN(c4ccccc4)CC3)cc2CC1C (stereo not drawn),-22.3% (inactive),–
CCCC(=O)OCC(=O)Nc1cc(Cl)ccc1[N+](=O)[O-],6.39% (inactive),–
COc1ccc(N(CC(=O)N2CCOCC2)S(=O)(=O)c2ccccc2)cc1Cl,1.17% (inactive),–
Cc1ccc(S(=O)(=O)CCC(=O)OCC(=O)NCCc2ccc(S(N)(=O)=O)cc2)cc1,2.06% (inactive),–
Clc1ccccc1CSc1nncn2c1cc1occc12,-7.58% (inactive),–
CC(C)c1c(O)nc(SCCOc2ccc(Cl)cc2)[nH]c1=O,-21.2% (inactive),–
Cc1ccc(NC(=O)NC(=O)c2ccccc2)cc1F,-13.6% (inactive),–
CN1CCC(OC(=O)COc2ccc(Cl)cc2Cl)CC1,2.57% (inactive),–
COCCNC(=O)c1ccc(N2CCC3(CC2)OCCO3)c([N+](=O)[O-])c1,-2.95% (inactive),–
COc1ccc(C(=O)NNC(=S)NC(=O)c2ccccc2)cc1,–,9.2 µM (active)
Cc1[nH]n(-c2ccccc2)c(=O)c1CCOC(=O)c1ccc(C(F)(F)F)cc1,4.03% (inactive),–
CCN1C(=O)[C@H]2[C@@H](c3ccccc3)N[C@]3(CCCN(Cc4ccc(C)cc4)C3=O)[C@H]2C1=O,-10.5% (inactive),–

Compound,"activity change, negative = growth inhibition",Potency
O=C(Nc1nc2ccc([N+](=O)[O-])cc2s1)c1ccc(S(=O)(=O)N2CCCc3ccccc32)cc1,–,4.61 µM (active)
CCOc1ccc(C(=O)Nc2ccncc2)cc1,–,10.3 µM (active)
Nc1cc(N)nc(SCc2ccc(Cl)cc2)n1,7.24% (inactive),–
O=C(NCCS(=O)(=O)NCc1ccc(F)cc1)c1ccccc1,-16.7% (inactive),–
COc1ccc(S(=O)(=O)N(C)C[C@@H]2Oc3ccc(NS(=O)(=O)c4cn(C)cn4)cc3C(=O)N([C@@H](C)CO)C[C@@H]2C)cc1,-5.54% (inactive),–
COC(=O)c1ccc(CN2C(=O)C(Cc3ccccc3)ON=C2c2ncccc2C)o1 (stereo not drawn),-16.6% (inactive),–
NC(=O)COc1ccc2c3c(c(=O)oc2c1)CCCCC3,-25.1% (inactive),–
Cc1ccc(N(Cc2cc(=O)[nH]c3ccccc23)C(=O)CCl)cc1,–,2.91 µM (active)
C=CCn1c(C)cc(C2=NNC(=NCC)SC2)c1C,–,16.4 µM (active)
COc1cc(C(=O)N[C@@H](C)C(=O)NCc2ccco2)cc(OC)c1OC,29.6% (inactive),–
COc1ccccc1N1CCN(c2ncnc3onc(-c4cccc(Cl)c4)c23)CC1,7.45% (inactive),–
COCCCNC(=O)Cc1ccc(-n2c(C)nc3cccnc32)cc1,-15.6% (inactive),–
CC(=O)c1ccc(-c2nnc(CCC(=O)N(C)Cc3cnc4ccccn34)o2)s1,0.834% (inactive),–
Cc1ccc(S(=O)(=O)NCC(=O)N(CC(=O)NC(C)(C)C)Cc2cccs2)cc1,-4.73% (inactive),–
Cc1ccccc1-c1nc(C#N)c(NCc2ccco2)o1,25.6% (inactive),–
CC1(C)NC(=O)N(CC(=O)Nc2cc(C(F)(F)F)cc(C(F)(F)F)c2)C1=O,10.7% (inactive),–
Cc1cccc(NC(c2cccc(F)c2)c2ccc3ccc(C)nc3c2O)n1 (stereo not drawn),–,8.2 µM (active)
Cc1nc2ccccc2c(=O)n1NC(=O)c1ccc(Cl)c([N+](=O)[O-])c1,-1.58% (inactive),–
O=C(NCc1ccccc1)C(=O)NCC(c1ccco1)S(=O)(=O)c1ccc(Cl)cc1 (stereo not drawn),–,23.1 µM (active)
CCn1c(/C=C/Nc2ccccc2)[n+](CC)c2ccc(C(=O)OCC(F)(F)F)cc21,–,25.9 µM (active)
COc1ccc(CNC(=O)CCC(=O)Nc2nnc(C(C)C)s2)cc1,2.44% (inactive),–
COc1ccc(C(C)C)cc1S(=O)(=O)Nc1ncn[nH]1,6.77% (inactive),–
O=C(c1ccc2c(c1)N(Cc1ccccc1F)C(=O)c1ccccc1S2(=O)=O)N1CCOCC1,-19% (inactive),–

Compound,"activity change, negative = growth inhibition",Potency
O=C(Nc1ccccn1)C1CCN(S(=O)(=O)c2ccccc2)CC1,-22.2% (inactive),–
Cn1c(SCC(=O)c2ccccc2)ncc(C(=O)Nc2ccc(F)cc2)c1=O,–,inactive
Cc1cnc(NC(=O)CSc2nnc(C)s2)s1,-12.2% (inactive),–
CC(=O)c1ccc(NC(=O)C(C)N(C)CC(=O)Nc2ccccc2Cl)cc1 (stereo not drawn),-5.9% (inactive),–
COc1ccc(/C=C/C(=O)Nc2ccc(C34CC5CC(CC(O)(C5)C3)C4)cc2)cc1OC,–,2.31 µM (active)
CNc1ccc([N+](=O)[O-])cc1C(=O)O,5.24% (inactive),–
O=C(CN1CCN(c2ncc(C(F)(F)F)cc2Cl)CC1)Nc1ccc2c(c1)OCO2,-13.8% (inactive),–
CCOC(=O)Nc1ccc2c(c1)N(C(=O)CCCl)c1ccccc1[S@]2=O,–,4.61 µM (active)
CCn1cc(C(=O)OCC(=O)Nc2cccc(C)c2)c(=O)c2ccc(C)nc21,-10% (inactive),–
CCc1ccc(N(CC(=O)Nc2sc3c(c2C(=O)OC)CCCC3)S(C)(=O)=O)cc1,–,23.1 µM (active)
CC1(C(=O)NS(=O)(=O)c2cccc(F)c2)CCN1C(=O)Cc1ccc(Cl)cc1Cl (stereo not drawn),-13.7% (inactive),–
COc1cccc(N2CCN(c3ccc4nnc(CCC(=O)N5CCN(C)CC5)n4n3)CC2)c1,-12.6% (inactive),–
CCOC(=O)c1cc2n(c1N)-c1ccccc1C2=O,-15.1% (inactive),–
CCCCCCN1C[C@@H](O)[C@H](n2cc(COC(=O)c3ccccc3)nn2)C[C@@H]1c1ccc(Cl)cc1,-19.1% (inactive),–
NC(=O)CSc1nnc(NC(=O)c2ccc(Br)o2)s1,-8.79% (inactive),–
CCNC(=S)NNC(=O)C1CCN(Cc2ccccc2)CC1,-0.188% (inactive),–
Cc1cc(C)nc(/N=C2\NC(=O)CC(C(=O)O)N2c2ccc(Cl)cc2Cl)n1 (stereo not drawn),-8.38% (inactive),–
O=C(Nc1nc(-c2ccncc2)cs1)C1COc2ccccc2O1 (stereo not drawn),–,20.6 µM (active)
COc1ccc(N=C(C)c2sc3ccccc3c2O)cc1,3.55% (inactive),–
O=C(COc1ccc(S(=O)(=O)NCc2ccccc2)cc1)N1CCOCC1,0.118% (inactive),–
CCN(C(=O)CSc1nnnn1-c1ccc(OC)cc1)C1CCS(=O)(=O)C1 (stereo not drawn),4.62% (inactive),–
CCOC(=O)c1c(NC(=S)NC(=O)/C=C/c2cccs2)sc(C)c1C,–,20.6 µM (active)
